Screens as filed in PubChem BioAssay.
Sa RN4220 lethal = growth inhibition of S. aureus RN4220, primary screen, OD600; 16 h; inhibition, % (test concentration not listed); 0.33% of 330,000 active; AID 1259311, 2017; in the data active = inhibition above about 85%
BH1578 lux ind = inducers of Vibrio cholerae quorum light production without autoinducers, primary screen, BH1578 luxS cqsA deficient, single point; V. cholerae BH1578 lux reporter, luminescence, 6 h; activation, % at 18.7 µM; AID 588436, 2011; 0.16% of 350,000 active; in the data active = activation mostly above about 9.7%, no sharp cut-off
ugtP null kill = growth inhibition of ugtP-null S. aureus, primary screen, RN4220 ugtP deletion, OD600; 0.54% of 330,000 active; growth inhibition, % (concentration not given with the values); 16 h; AID 1259309, 2017; in the data active = growth inhibition above about 68%
TcdB inh = TcdB glycohydrolase inhibitors, primary screen, biochemical, single point, plate reader. 0.24% of 350,000 active. TcdB glycohydrolase enzymatic assay. AID 652162, 2013. inhibition, % at 9.99 µM; in the data active = inhibition above about 10%
A number is an active result; – = inactive; · = no result given; + = active, no number. Most compounds without a hit are left out; they make up all but 0.67% or so of the library.

SMILES	Sa RN4220 lethal	BH1578 lux ind	ugtP null kill	TcdB inh
O=C(CCN1C(=O)/C(=C/c2ccccc2Cl)SC1=S)Nc1ccccn1	–	–	–	–
Fc1ccc(Oc2ccc3nnc(C(F)(F)F)n3n2)cc1	–	–	–	–
CCCNC1=C(C)C(=O)C2=C(C1=O)C(COC(N)=O)[C@]1(OC)C3NC3CN21 (stereo not given in full)	99.4	–	97.3	–
O=C(O)c1cc(-c2ccccc2Cl)n(-c2cccc(Cl)c2)n1	–	–	–	13
CCNC(=S)NN=C(C)c1ccc(N2CCOCC2)cc1	–	·	–	·
Cc1cc(CN2CCOCC2)c(O)c(C2(C)CCCCC2)c1	–	–	98.8	·
COC(=O)C1=C(C(=O)OC)C2N(C)c3ccc(OC)cc3[C@@]23CC(C(=O)OC)N(C(=O)c2ccc(Br)cc2)C3=N1 (stereo not given in full)	–	·	–	·
Cc1ccc2nc(-c3ccc(NC(=S)NC4CC(C)(C)NC(C)(C)C4)cc3)sc2c1	100	–	95	–
O=C1NC(=S)S/C1=C\C=C\c1ccc([N+](=O)[O-])o1	100	–	100	–
Cc1noc(C)c1NC(=O)Nc1ccc2c(c1)C(=O)N(C(C)CO)CC(C)C(CN(C)C(=O)NC1CCCCC1)O2 (stereo not given)	–	·	–	·
NC(=O)C1CCNc2c(I)cc([N+](=O)[O-])cc2C(=O)NC(CCC(=O)O)C(=O)NC(CO)C(=O)N1 (stereo not given)	–	·	–	·
O=C(Nc1ccccc1Br)C1CC(=O)N(c2ccc3c4c(cccc24)CC3)C1 (stereo not given)	–	–	–	–
COc1ccc2nc(C)cc(SCC(=O)O)c2c1	–	–	–	–
Oc1c(Cl)cccc1Cc1cc(Cl)cc(Cl)c1O	99.8	–	99.9	–
Cc1nnc(SCC2=C(C(=O)O)N3C(=O)C(NC(=O)C(C)n4nc(C(F)(F)F)cc4C)C3SC2)s1 (stereo not given)	99.8	–	100.5	–
S=c1[nH]nc(-c2ccco2)n1N=Cc1ccc(Br)s1	–	·	–	·
CC(=CC=C(C#N)C#N)c1cc(C#N)c(N)o1	–	·	–	·
O=C(C=Cc1ccccc1)c1ccccc1	–	·	–	·
C[C@H]1CN([C@@H](C)CO)C(=O)c2cccc(NS(=O)(=O)c3ccccc3)c2O[C@H]1CN(C)C(=O)Nc1ccc(C(F)(F)F)cc1	·	·	·	–
CC(C)(C)c1nc(NC(=O)Nc2ccccc2)sc1Br	96.8	–	92.3	–
O=C1CCC(CN(Cc2ccccn2)Cc2nc(Cc3cccc(C(F)(F)F)c3)no2)N1 (stereo not given)	–	·	–	·
CCOC(=O)N=Nc1c(O)n(CC(=O)OC)c2ccccc12	–	–	–	·
CCCn1c(=O)c(C(=O)Nc2ccccc2)c(O)c2ccccc21	–	–	–	·
Cc1[nH][nH]c(=O)c1C(c1c(C)[nH][nH]c1=O)c1cn(Cc2ccc(Cl)c(Cl)c2)c2ccccc12	–	–	88	–
Cc1ccccc1-n1c(=O)c2ccccc2n2c(=O)[nH]nc12	–	–	–	·
SMILES	Sa RN4220 lethal	BH1578 lux ind	ugtP null kill	TcdB inh
Cn1nnnc1SCC(=O)c1ccc2c(c1)OCCO2	–	–	–	–
Cc1cc(C)c[n+](-c2[nH]c(=O)sc2C=NN=C(N)[S-])c1	–	·	–	·
CCC1=C2CCC3C(=O)N(C)C(=O)C3C2[C@@]2(Cc3ccccc3)C(=NCC(=O)OC)OC(=O)N2C1=O (stereo not given in full)	–	·	–	·
CC(C)(C)C(=O)OCc1nc(-c2ccc(Cl)cc2)cs1	–	–	92	–
CCC(C)C(CNC(CNC)C(C)C)NCC(C)c1ccc(CC(C)C)cc1 (stereo not given)	–	·	–	·
NC(=O)C1(Nc2ccc(-c3ccc(Br)cc3)cc2)CCCC1	·	–	·	11
COc1ccc2cc(/C=C3\SC(=S)NC3=O)c(N3CCOCC3)nc2c1	89	–	90	–
N#C/C(=N\Nc1ccc(Cl)cc1)C(N)=S	·	–	·	–
CCCC(=O)N1CCN(c2ccc(NC(=S)NC(=O)c3cccc(C)c3)cc2)CC1	–	–	+	–
COC(=O)C1=C(c2cccc(OC)c2OC)CC2CCC1N2C(=O)N1CCCCC1 (stereo not given)	–	·	–	·
N#C/C(=N\Nc1cccc(Cl)c1)C(=O)c1ccccc1	·	–	·	·
COc1ccc(-c2c(C)oc3ccc(C)cc23)cc1	–	–	84	·
CCCCCCCSc1nsc(N)n1	–	–	88.9	·
Cc1nc2ccccc2c(=O)n1NC(=O)c1ccc(Cl)c(Cl)c1	–	327.8	–	–
COC(=O)NC1CC2C3CCC4CC(OC)CC[C@]4(C)C3CC[C@]12C (stereo not given in full)	–	·	–	·
O=C(Nc1cccc(NC(=O)c2cccc(F)c2)n1)c1cccc(F)c1	90	–	–	–
Cc1ccccc1OCC(=O)Nn1c(COc2ccccc2)nc2ccccc2c1=O	110	–	99	·
O=C(CNc1cccc2ccccc12)NN=Cc1ccc([N+](=O)[O-])o1	99.4	·	100.2	·
CCOc1cc(C=NNC(=O)c2cccc([N+](=O)[O-])c2)ccc1OS(=O)(=O)c1ccccc1	–	·	99	·
O=C(Nc1nc(-c2cccs2)c(C(=O)C(F)(F)F)s1)c1ccccc1	88	–	–	–
CC(=O)OCC1=C(C(=O)OC(C)(C)C)N2C(=O)[C@@H](NC(=O)Cc3ccccc3)[C@H]2SC1	95.7	–	93.6	–
COCc1cc(Sc2c(Cl)cccc2Cl)nc(-c2ccccc2)n1	–	–	85	·
CC1(C)[C@@H](O)CC[C@]2(C)[C@H]3C(=O)C=C4[C@@H]5C[C@@](C)(C(=O)O)CC[C@]5(C)CC[C@@]4(C)[C@]3(C)CC[C@@H]12	·	–	·	–
CCCCNC(=O)CC1N=C2c3ccccc3N=C(SCC(=O)Nc3cccc(C)c3)N2C1=O (stereo not given)	–	–	–	·
COC(=O)C1=C(c2ccc(F)cc2OCc2ccccc2)CC2CCC1N2C(=O)NCC1CC1 (stereo not given)	–	·	–	·
SMILES	Sa RN4220 lethal	BH1578 lux ind	ugtP null kill	TcdB inh
O=C1NCCOC(=O)C(Cc2ccc(F)cc2)CC=CCC1CC(=O)N(CCO)Cc1ccccc1 (stereo not given)	–	·	–	·
O=c1oc(CCCO)cc2ccc(C=Cc3cccc([N+](=O)[O-])c3)cc12	–	·	–	·
O=C(Nc1cccnc1)OCc1ccccc1	–	–	–	–
O=C(/C=C/c1ccc(O)cc1)c1ccccc1	–	–	–	15
COc1cc(/C=N/NC(=O)c2cccc([N+](=O)[O-])c2)ccc1O	·	–	·	12
CN(C)c1ccc(-c2ccc(C3C4C=CCC[C@@]4(C)C(=O)N3Cc3ccccc3)c(F)c2)cc1 (stereo not given in full)	–	·	–	·
CC(C)C[C@@H]1CN=C(N)N1C[C@@H]1CCCN1C[C@@H](C(C)C)N1C[C@@H](Cc2ccccc2)N(CCCC2CCCC2)C1=N	101	–	101	–
O=C(/C=C(\O)c1ccc(Cl)cc1)C(=O)NNC(=O)C(O)(c1ccccc1)c1ccccc1	–	–	92	·
COc1ccc(N(C(=O)c2ccccc2C)S(=O)(=O)c2cccs2)cc1	–	–	83.9	·
CC1(c2ccc(Cl)cc2)NC(=O)N(CC(=O)NCCC2=CCCCC2)C1=O (stereo not given)	–	–	–	–
COc1ccc2c(c1)C(C)=CC(C)(C)N2S(=O)(=O)c1ccc(Br)cc1	–	–	85.8	–
COc1ccc(C(=O)NC(=S)Nc2ccc(N3CCCC3)cc2)cc1	–	–	–	–
